Experimental data as given in PubChem BioAssay (NCI).
This is part of a sample that, as a whole, favours compounds with a hit. Of some 83,000 tested, about 20% had one in any assay.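 The endpoint reported here, percent growth, reads 100 for growth as untreated, 0 for no net growth and -100 for all cells dead.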 A number with no mark means an inactive call. Activity calls are given as the source filed them. The calls were made as follows: active = growth percent below 10; inactive = the rest.

What was measured:
Test in all cases: NCI-60 one-dose screen, 48 h (100 = growth as untreated, 0 = no growth, -100 = all killed)
Details in all cases: 10 µM unless noted
NCI-H23 lung = system: NCI-H23 lung
NCI-H226 lung = system: NCI-H226 lung
NCI-H322M lung = system: NCI-H322M lung
HOP-62 NSCLC = system: HOP-62 NSCLC
NCI-H460 lung = system: NCI-H460 lung
HOP-92 NSCLC = system: HOP-92 NSCLC
NCI-H522 lung = system: NCI-H522 lung
A549/ATCC NSCLC = system: A549/ATCC NSCLC
786-0 renal = system: 786-0 renal
COLO 205 colon = system: COLO 205 colon
DU-145 prostate = system: DU-145 prostate
K-562 leukemia = system: K-562 leukemia
MALME-3M melanoma = system: MALME-3M melanoma
MDA-MB-231 breast = system: MDA-MB-231 breast
RXF 393 renal = system: RXF 393 renal
SF-268 CNS = system: SF-268 CNS
SF-295 CNS = system: SF-295 CNS
SF-539 CNS = system: SF-539 CNS
UACC-257 melanoma = system: UACC-257 melanoma
M14 melanoma = system: M14 melanoma

Row | Compound | growth (NCI-H23 lung) | growth (NCI-H226 lung) | growth (NCI-H322M lung) | growth (HOP-62 NSCLC) | growth (NCI-H460 lung) | growth (HOP-92 NSCLC) | growth (NCI-H522 lung) | growth (A549/ATCC NSCLC) | growth (786-0 renal) | growth (COLO 205 colon) | growth (DU-145 prostate) | growth (K-562 leukemia) | growth (MALME-3M melanoma) | growth (MDA-MB-231 breast) | growth (RXF 393 renal) | growth (SF-268 CNS) | growth (SF-295 CNS) | growth (SF-539 CNS) | growth (UACC-257 melanoma) | growth (M14 melanoma)
1 | COc1cccc(/C=C/C(=O)c2cc3c(N)c(C(=O)Nc4ccccc4)sc3nc2C)c1 | 49.6% | 55.3% | 67.9% | 13.6% | -22.5% (active) | 64.4% | 7.06% (active) | 34.3% | -38.2% (active) | 67.6% | 12% | 13.3% | 68.6% | 17.1% | -74.6% (active) | 18.2% | 44.8% | -16% (active) | 71.8% | 
2 | Cc1cnc(C(=O)NNc2nc3sc4c(c3c(=O)n2C)C(C)CCC4)cn1 (stereo not given) | 5.46% (active) | -1.53% (active) | 9.91% (active) | -39.1% (active) | 4.18% (active) | -9.03% (active) | -9.87% (active) | -5.22% (active) | 0.305% (active) | 0.0868% (active) | 7.49% (active) | 6.51% (active) | -22.3% (active) | -3.01% (active) | -12.6% (active) | 5.92% (active) | 8.03% (active) | -21.1% (active) | -11.3% (active) | -15.7% (active)
3 | CN(Cc1ccc(C(F)(F)F)cc1)CC(O)C(=O)Nc1ccc(Cl)cc1 (stereo not given) | -50.9% (active) | 51.8% | 42.4% | -37.8% (active) | 18.3% | -0.362% (active) | -51.4% (active) | 19.6% | -48.4% (active) | -68.6% (active) | -51.4% (active) | -36% (active) | 12.8% | 26% | 12.9% | 31.9% | -69.5% (active) | 21.9% | 1.78% (active) | -49.8% (active)
4 | Brc1ccc2[nH]cc(-c3nonc3-c3c[nH]c4ccccc34)c2c1 | 45.2% | 66.7% | 30.9% | 43.4% | 12.2% | 32.1% | 13.6% | 35.9% | 67.3% | 36.3% | 44.6% | 10.4% | 56.8% | 11.6% | 77.6% | 44.9% | 33.3% | 59.9% | 56.9% | 
5 | OCCOCCN(Cc1ccccn1)Cc1cc(I)cc(I)c1O | 90.2% | 83.1% | 82.9% | 84.9% | 59.5% | 90.2% | 74.4% | 88.5% | 85.2% | 107% | 87.8% | 107% | 87.8% | 96% | 81.1% | 81.4% | 59.3% | 90.8% | 104% | 81.1%
6 | O=C(c1cc2ccccc2o1)c1nn(-c2ccccc2)/c(=N/N=Cc2cn(-c3ccccc3)nc2-c2cc3ccccc3oc2=O)s1 | 99.4% | 99.4% | 92% | 97.6% | 106% | 73.2% | 88% | 106% | 103% | 117% | 103% | 78.2% | 98.9% | 86.2% | 107% | 96.8% | 104% | 98.4% | 103% | 
7 | CNC(=O)c1cc(Oc2ccc3nc(NC(C)=O)sc3c2)ccn1 | 103% | 101% | 104% | 109% | 104% | 99.9% | 104% | 102% | 94.6% | 105% | 101% | 81.8% | 92.7% | 98.7% | 115% | 97.4% | 95.2% | 94.3% | 102% | 
8 | Cc1ccc(/C=C2\CN(C(=O)OC(C)(C)C)C/C(=C\c3ccc(C)cc3)C2=O)cc1 | 56.6% | 84.9% | 98.7% | 94.9% | 53% | 84.1% | 58.4% | 81.5% | 56.5% | 51.6% | 38.7% | 3.47% (active) | 83.5% | 88.3% | 99.4% | 49.1% | 89.9% | 90.4% | 79.4% | 
9 | Cc1ccc(Cc2cnc(NC(=O)c3cc(Br)cs3)s2)cc1 | 73.1% | 73.1% | 79.7% | 50.8% | 46.7% | 59.1% | 34.3% | 51% | 67.8% | 80% | 84.9% | 15% | 56.5% | 70.9% | 71.4% | 71.7% | 43.8% | 66.4% | 79.5% | 30.4%
10 | O=C(CCCCCCN1CC(=O)N2[C@H](c3cc(Br)cs3)c3[nH]c4ccccc4c3C[C@H]2C1=O)NO | 50.4% | 79.9% | 38.5% | 41.8% | 35.1% | 18.2% | 20.5% | 61.1% | 76.9% | 42.6% | 29.1% | 10.2% | 18.6% | 44% | 18.7% | 66.8% | 45.8% | 43.3% | 27.7% | 37.2%
11 | COc1ccc2c(c1)c(-c1noc(C(=O)c3cn(C)c4ccc(Br)cc34)n1)cn2C | 99.3% | 93.8% | 97% | 93.9% | 105% | 108% | 76.9% | 84.5% | 112% | 110% | 113% | 88% | 93.9% | 103% | 114% | 99.2% | 117% | 101% | 92.7% | 97%
12 | Cc1ccc(S(=O)(=O)N2CCCC2CO)cc1 (stereo not given) | 84.9% | 99.9% | 93.6% | 188% | 99.9% | 76.9% | 90.7% | 103% | 100% | 103% | 104% | 114% | 83.8% | 100% | 103% | 101% | 112% | 94.4% | 107% | 95.1%
13 | O=C(CI)NC1Oc2ccccc2-c2oc(=O)c(-c3ccccc3)cc21 (stereo not given) | -55.7% (active) | -43.3% (active) | 105% | -3.99% (active) | 0.996% (active) | -72.4% (active) | -75.6% (active) | 94.7% | -79.3% (active) | -53.5% (active) | -93.8% (active) | -13% (active) | -77.1% (active) | -68.8% (active) | -89.4% (active) | -72.2% (active) | 87.4% | -89.5% (active) | 77.3% | -39.8% (active)
14 | COc1ccc2nc(NC(=O)CSc3nnc4n3S(=O)(=O)c3ccccc3N4C)sc2c1 | 94.9% | 103% | 102% | 97.9% | 112% | 90.5% | 70.9% | 77.9% | 103% | 138% | 115% | 91.2% | 120% | 94.5% | -29.4% (active) | 95.8% | 127% | 106% | 82.4% | 101%
15 | C=C1C(=O)O[C@H]2[C@H]1CC/C(COC(=O)N[C@H]1C[C@H](O[C@H]3C[C@](O)(C(=O)CO)Cc4c(O)c5c(c(O)c43)C(=O)c3c(OC)cccc3C5=O)O[C@@H](C)[C@H]1O)=C\CC[C@@]1(C)O[C@@H]21 | 91.1% | 58.2% | 98.7% | 78.7% | 63.4% | -5.4% (active) | -50.2% (active) | 77.2% | 43.1% | 36.2% | 69% | 7.56% (active) | -28.6% (active) | 11% | 19.2% | 64.2% | 102% | 20.8% | 61.4% | 82.6%
